Source: PubChem (National Center for Advancing Translational Sciences (NCATS))
In the library only some 3.2% were active in any assay of this set; here they are far more common.
ClpP mod = qHTS Assay for Activators of ClpP. ATP-dependent Clp protease proteolytic subunit (Bacillus subtilis (strain 168)), P80244. purified B. subtilis ClpP, FRET peptide cleavage, 20 min. Potency, µM (highest dose often 57.5 µM), inactives show at the top dose activity change, negative = active. actives 1.9% (n = 340,000). AID 651965, 2013; active = well fitted falling curve with a large enough effect; inconclusive = small, poorly fitted or top-dose-only effect; inactive = no such curve, though single readings can be large or run the other way; note: the source files actives as falling curves though it sought activators and does not explain the sign; nearly all actives have a fitted effect of over 65% in size
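FRET quenching reversal measured ClpP activation: 10 microg/mL B. subtilis ClpP at pH 8 with the FRET-FV decapeptide, read at 430 nm after 320 nm excitation. The 20-min minus 0-min signal was scaled between DMSO/no-enzyme wells and ADEP (5.8 microM final).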
GLP-1R agonist = GLP-1 receptor (human) agonism | Potency, µM (doses to about 45.6 µM), for inactives: top-dose activation, hits mostly activators | HEK293 GLP-1R CRE-luciferase, luminescence, 4-6 h; cells express a hypersensitive GLP-1R form | P43220 | AID 624172 | actives 0.007% (n = 380,000); note: % of control where 0% means no effect
Target sequence (P43220 whole entry, looked up): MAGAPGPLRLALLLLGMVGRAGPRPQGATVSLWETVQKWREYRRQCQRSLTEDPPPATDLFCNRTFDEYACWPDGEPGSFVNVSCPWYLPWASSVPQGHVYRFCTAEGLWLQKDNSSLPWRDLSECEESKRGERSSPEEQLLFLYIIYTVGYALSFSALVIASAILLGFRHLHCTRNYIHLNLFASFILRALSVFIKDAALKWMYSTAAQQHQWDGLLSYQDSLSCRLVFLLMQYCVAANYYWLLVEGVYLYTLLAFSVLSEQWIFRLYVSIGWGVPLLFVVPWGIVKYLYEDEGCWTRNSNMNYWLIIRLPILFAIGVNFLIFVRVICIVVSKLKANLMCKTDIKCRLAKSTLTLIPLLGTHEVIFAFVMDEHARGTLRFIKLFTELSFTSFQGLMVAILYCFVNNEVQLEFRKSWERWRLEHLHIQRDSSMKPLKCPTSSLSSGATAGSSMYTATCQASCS
GLP1R cytotox = cytotoxic in the GLP-1 receptor inverse agonist counter-screen | HEK293 cAMP-luciferase reporter cells, luminescence, 24 h | Potency, µM (titrated, usually from 38.3 µM), for the others: at the highest dose activity change, negative = inhibition, actives largely listed as inhibitors | actives 0.13% (n = 410,000) | AID 624418;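 note: loss of luciferase light is scored as toxicity; % is set by controls: 0 for no effect and ±100 for the full control effect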
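Here, cytotoxicity is scored as loss of luminescence. The MLSMR collection was tested on cells seeded in medium containing 10% Nu serum, with a 24 hr compound exposure preceded by 12 hours of culture.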
GLP1R inv ag = GLP-1 receptor (human) inverse agonism. HEK293 GLP-1R CRE-luciferase, luminescence, 24 h; GLP-1R form is constitutively active. Potency, µM (series often up to 38.3 µM), for inactives: at the top dose activity change, negative = inhibition, actives largely listed as inhibitors. actives 1.6% (n = 410,000); note: % is set by controls: 0 for no effect and ±100 for the full control effect; nearly all actives have a fitted effect of over 55% in size
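Seeding at 200 cells/uL, 12 h culture, 24 hr compound treatment, then luciferase reagent and a luminescence read; cells are HEK293 stably expressing a constitutively active GLP-1R plus cAMP-responsive luciferase.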
Starred values were filed as active, the others as inactive; ? = inconclusive; / = no result shown; [ ] = dose if it differs, or a comment. Unless noted, calls come from the whole dose curve; as a rule, active = well fitted curve in the direction sought with a large enough effect; inconclusive = small, poorly fitted or top-dose-only effect, or another doubt; inactive = no such curve, though single readings can be large; an effect the other way counts as inactive or inconclusive. Potency is the fitted concentration of half-maximal effect.

SMILES	ClpP mod	GLP-1R agonist	GLP1R cytotox	GLP1R inv ag
Cc1ccc(C(O)(c2ccccc2)c2ccccc2C(C)N(C)C)c(C)c1 (centres undefined)	-0.3%	-7.1%	?	10µM*
Cc1noc(C)c1COC(=O)c1cc(F)c(F)cc1Cl	-0.1%	-2.4%	-10.2%	11.8%
CC(C)c1ccc(NC(=O)C2(C)Cc3ccccc3C(=O)O2)cc1 (centres undefined)	0.8%	/	3.9%	?
O=C(Cc1cccc(C(F)(F)F)c1)NCc1cccc(Cl)c1	-0.9%	10.2%	0.4%	10µM*
Cc1cc(N2CCCCC2)nc2ccc(NC(=O)c3cccc(F)c3)cc12	-5.3%	/	?	11.2µM*
CCOC(=O)c1cccc(NC(=O)c2cc3sccc3n2C)c1	-8.1%	-14.5%	-10.8%	-2.4%
Cc1nnc(SCC(=O)Nc2nc(-c3ccccc3)cs2)n1N	0.4%	-8.9%	1.6%	0.0%
Cc1c(Cl)cccc1NC(=O)CSc1nc(=O)n(CCN2CCOCC2)c2c1CCC2	-7.4%	/	2.2%	5.1%
O=C(O)C(=O)Nc1cccc(C2=NN=N[N]2)c1	/	-0.3%	/	/
COc1ccc(/C=C2\Cc3ccccc3C2=O)cc1OC	-4.4%	-7.3%	8.2%	85.9%
Cc1cc(C)cc(NC(=O)Cn2cc(C(=O)c3ccccc3)c(=O)c3ccc(C)nc32)c1	-4.2%	/	-4.7%	4.8%
CSC1=NC=C(C#N)C2=NC(c3c(Cl)cccc3Cl)NN12 (centres undefined)	-2.4%	3.1%	4.6%	-16.6%
CCOc1ccc(C(=O)C(C)OC(=O)C2CCN(c3ccc(C(F)(F)F)cn3)CC2)cc1 (centres undefined)	-2.8%	11.7%	0.7%	8.91µM*
COc1ccc2oc(C(=O)OC(C)C(=O)Nc3ccc(N4CCOCC4)cc3)c(C)c2c1 (centres undefined)	-18.4%	-2.8%	-10.9%	3.8%
Cc1ccc(NC(=O)Nc2nnc(SCC(=O)N3CCC(C)CC3)s2)cc1	-0.3%	/	?	?
CCOC(=O)C1(CCOc2ccccc2)CCN(Cc2ccc(OC)cc2)CC1	-2.7%	-1.0%	-13.7%	10µM*
CCOC(=O)c1cnn2c(C)cc(-c3ccc(F)cc3)nc12	28.2µM*	14.2%	18.8%	9.1%
COCCCNc1nc2ccccc2nc1NS(=O)(=O)c1ccc(C)c(C)c1	/	11.5%	6.7%	2.0%
CCc1cc2c(NCc3ccccc3)nc(C)nc2s1	-2.6%	-5.1%	-11.7%	?
CCN1CCN(CCC(=O)Nc2cc(OC)cc(OC)c2)CC1	28.2µM*	-29.3%	-0.1%	7.8%
O=C(Nc1ccon1)c1cnc2sccn2c1=O	20µM*	-5.0%	-4.2%	16.8%
Cc1ccc(-n2ncc3c(Nc4cccc(Cl)c4)ncnc32)c(C)c1	4.4%	/	-20.1%	?
COc1ccccc1C(C)NCC(=O)Nc1ccccc1C(F)(F)F (centres undefined)	17.8µM*	20.6%	-7.5%	?
Cn1c(=O)n(-c2ccc(C(C)(C)C#N)cc2)c2c3cc(-c4cnc5ccccc5c4)ccc3ncc21	4.3%[115 µM]	/	/	/
CN(C(=O)n1cnc2ccccc21)c1ccccc1	0.8%	-4.0%	-21.7%	2.3%
COc1ccc(-c2cc(C#N)nc(Oc3ccc(Cl)cc3)n2)cc1	7.94µM*	1.0%	2.3%	-25.6%
O=C(c1ccccc1Oc1ccccc1)N1CCN(c2ccccc2F)CC1	0.9%	3.5%	10.4%	?
CN(C)C(=O)Cn1c(SCC(=O)Nc2ccc3c(c2)OCO3)nc2ccccc21	15.8µM*	-4.7%	-13.2%	8.3%
COc1ccccc1C(=O)NC1=NC(c2ccc(Br)cc2)CC(=O)N1 (centres undefined)	31.6µM*	/	-4.4%	0.9%
